Test results as given in the supplement of paper PMC10849652.
About 7,900 targets were measured; listed, in parts, are those with a hit and a random draw of the rest. About 0.6% of all pairs of compound and target were hits. A number with no mark means an inactive call.

Key:
Assay in all cases: log2 fold change, soluble protein after heating vs DMSO (PISA); higher = thermal stabilisation; K562 cells, 10 uM, 30 min; active = over 0.2 and 3.5 SD of the protein, either way, in both replicates (recomputed)
saracatinib = compound: CN1CCN(CCOc2cc(OC3CCOCC3)c3c(Nc4c(Cl)ccc5c4OCO5)ncnc3c2)CC1 [saracatinib]
Method in brief: (§1)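 K562 cells at 2×10^6 cells/mL were treated for 30 min with 10 μM compound, and aliquots were heated for 3 min over 48°C-58°C before pooling. Extraction used PBS with 0.5% NP-40 at 4°C, and soluble protein was the supernatant after 21,000xg for 90 min, measured by TMTpro 16plex LC-MS/MS with channel sums equalised. Thermal stability values, relative to control samples and from duplicates, are log2 fold changes.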

sotrastaurin = compound: CN1CCN(c2nc(C3=C(c4c[nH]c5ccccc45)C(=O)NC3=O)c3ccccc3n2)CC1 [sotrastaurin]
Method in brief: as §1

alvocidib = compound: CN1CC[C@H](c2c(O)cc(O)c3c(=O)cc(-c4ccccc4Cl)oc23)[C@H](O)C1 [alvocidib]
Method in brief: as §1

Tubastatin A = compound: CN1CCc2c(c3ccccc3n2Cc2ccc(C(=O)NO)cc2)C1 [Tubastatin A]
Method in brief: as §1

[1] = compound: CNC(=O)C1=CC=CC=C1NC2=NC(=NC=C2Cl)NC3=C(C=C(C=C3)N4CCOCC4)OC
Method in brief: as §1

defactinib = compound: CNC(=O)c1ccc(Nc2ncc(C(F)(F)F)c(NCc3nccnc3N(C)S(C)(=O)=O)n2)cc1 [defactinib]
Method in brief: as §1

rucaparib = compound: CNCc1ccc(-c2[nH]c3cc(F)cc4c3c2CCNC4=O)cc1 [rucaparib]
Method in brief: as §1

[2] = compound: CNc1nc(-c2ccc3c(N)n[nH]c3c2)cc(N2C[C@@H](C(=O)NC3CCCCC3)CC[C@H]2C)n1
Method in brief: as §1

encorafenib = compound: COC(=O)N[C@@H](C)CNc1nccc(-c2cn(C(C)C)nc2-c2cc(Cl)cc(NS(C)(=O)=O)c2F)n1 [encorafenib]
Method in brief: as §1

[3] = compound: COC(=O)[C@H](CCSC)NC(=O)C1=C(C=C(C=C1)NC[C@H](CS)N)C2=CC=CC=C2
Method in brief: as §1

[4] = compound: COC1=CC=C(C=C1)CN2C=CC3=C2C=C(C=C3)C(=O)NO
Method in brief: as §1

filanesib = compound: CON(C)C(=O)N1N=C(c2cc(F)ccc2F)S[C@@]1(CCCN)c1ccccc1 [filanesib]
Method in brief: as §1

zotarolimus = compound: CO[C@H]1C[C@@H]2CC[C@@H](C)[C@@](O)(O2)C(=O)C(=O)N2CCCC[C@H]2C(=O)O[C@H]([C@H](C)C[C@@H]2CC[C@H](n3cnnn3)[C@H](OC)C2)CC(=O)[C@H](C)/C=C(\C)[C@@H](O)[C@@H](OC)C(=O)[C@H](C)C[C@H](C)/C=C/C=C/C=C/1C [zotarolimus]
Method in brief: as §1

idasanutlin = compound: COc1cc(C(=O)O)ccc1NC(=O)[C@@H]1N[C@@H](CC(C)(C)C)[C@](C#N)(c2ccc(Cl)cc2F)[C@H]1c1cccc(Cl)c1F [idasanutlin]
Method in brief: as §1

alisertib = compound: COc1cc(Nc2ncc3c(n2)-c2ccc(Cl)cc2C(c2c(F)cccc2OC)=NC3)ccc1C(=O)O [alisertib]
Method in brief: as §1

[5] = compound: COc1cc2nc(-c3cc(F)ccc3O)nc(N[C@@H]3CNC[C@H]3C(C)(C)O)c2cc1OC
Method in brief: as §1

gefitinib = compound: COc1cc2ncnc(Nc3ccc(F)c(Cl)c3)c2cc1OCCCN1CCOCC1 [gefitinib]
Method in brief: as §1

[6] = compound: COc1cccc2cc(-c3nc([C@H]4CC[C@H](C(=O)O)CC4)n4ncnc(N)c34)[nH]c12
Method in brief: as §1

lapatinib = compound: CS(=O)(=O)CCNCc1ccc(-c2ccc3ncnc(Nc4ccc(OCc5cccc(F)c5)c(Cl)c4)c3c2)o1 [lapatinib]
Method in brief: as §1

pictilisib = compound: CS(=O)(=O)N1CCN(Cc2cc3nc(-c4cccc5[nH]ncc45)nc(N4CCOCC4)c3s2)CC1 [pictilisib]
Method in brief: as §1

UniProt P11310, sequence (P11310 whole entry, looked up): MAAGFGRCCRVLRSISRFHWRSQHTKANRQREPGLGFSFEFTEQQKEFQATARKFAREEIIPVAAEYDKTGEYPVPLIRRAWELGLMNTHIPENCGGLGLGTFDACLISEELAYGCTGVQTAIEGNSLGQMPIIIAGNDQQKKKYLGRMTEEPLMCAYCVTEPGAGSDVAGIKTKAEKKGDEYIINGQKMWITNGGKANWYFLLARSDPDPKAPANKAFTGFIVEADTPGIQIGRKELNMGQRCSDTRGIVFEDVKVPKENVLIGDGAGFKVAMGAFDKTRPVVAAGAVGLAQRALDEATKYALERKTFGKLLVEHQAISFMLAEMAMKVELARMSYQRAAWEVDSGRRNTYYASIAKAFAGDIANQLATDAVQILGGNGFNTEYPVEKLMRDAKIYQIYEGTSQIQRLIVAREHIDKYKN
UniProt Q9UHQ4, sequence (Q9UHQ4 whole entry, looked up): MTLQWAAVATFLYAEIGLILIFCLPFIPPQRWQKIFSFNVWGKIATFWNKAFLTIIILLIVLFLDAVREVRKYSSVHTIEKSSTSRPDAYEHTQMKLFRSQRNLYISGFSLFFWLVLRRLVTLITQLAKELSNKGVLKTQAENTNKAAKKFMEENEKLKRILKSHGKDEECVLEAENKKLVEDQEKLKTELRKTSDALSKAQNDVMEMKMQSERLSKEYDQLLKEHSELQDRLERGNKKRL
UniProt Q96CW1, sequence (Q96CW1 whole entry, looked up): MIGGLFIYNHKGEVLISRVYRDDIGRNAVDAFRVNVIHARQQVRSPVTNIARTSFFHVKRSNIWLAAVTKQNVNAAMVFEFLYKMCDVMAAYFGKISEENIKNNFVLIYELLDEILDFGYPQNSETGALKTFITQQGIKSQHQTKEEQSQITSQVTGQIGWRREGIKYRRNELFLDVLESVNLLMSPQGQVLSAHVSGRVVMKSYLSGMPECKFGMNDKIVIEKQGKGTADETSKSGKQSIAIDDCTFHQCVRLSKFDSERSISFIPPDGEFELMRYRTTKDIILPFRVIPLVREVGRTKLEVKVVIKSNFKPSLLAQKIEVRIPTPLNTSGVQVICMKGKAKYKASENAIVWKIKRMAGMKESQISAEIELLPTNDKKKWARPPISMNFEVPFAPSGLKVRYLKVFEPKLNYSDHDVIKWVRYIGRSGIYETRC
UniProt Q9Y487, sequence (Q9Y487 whole entry, looked up): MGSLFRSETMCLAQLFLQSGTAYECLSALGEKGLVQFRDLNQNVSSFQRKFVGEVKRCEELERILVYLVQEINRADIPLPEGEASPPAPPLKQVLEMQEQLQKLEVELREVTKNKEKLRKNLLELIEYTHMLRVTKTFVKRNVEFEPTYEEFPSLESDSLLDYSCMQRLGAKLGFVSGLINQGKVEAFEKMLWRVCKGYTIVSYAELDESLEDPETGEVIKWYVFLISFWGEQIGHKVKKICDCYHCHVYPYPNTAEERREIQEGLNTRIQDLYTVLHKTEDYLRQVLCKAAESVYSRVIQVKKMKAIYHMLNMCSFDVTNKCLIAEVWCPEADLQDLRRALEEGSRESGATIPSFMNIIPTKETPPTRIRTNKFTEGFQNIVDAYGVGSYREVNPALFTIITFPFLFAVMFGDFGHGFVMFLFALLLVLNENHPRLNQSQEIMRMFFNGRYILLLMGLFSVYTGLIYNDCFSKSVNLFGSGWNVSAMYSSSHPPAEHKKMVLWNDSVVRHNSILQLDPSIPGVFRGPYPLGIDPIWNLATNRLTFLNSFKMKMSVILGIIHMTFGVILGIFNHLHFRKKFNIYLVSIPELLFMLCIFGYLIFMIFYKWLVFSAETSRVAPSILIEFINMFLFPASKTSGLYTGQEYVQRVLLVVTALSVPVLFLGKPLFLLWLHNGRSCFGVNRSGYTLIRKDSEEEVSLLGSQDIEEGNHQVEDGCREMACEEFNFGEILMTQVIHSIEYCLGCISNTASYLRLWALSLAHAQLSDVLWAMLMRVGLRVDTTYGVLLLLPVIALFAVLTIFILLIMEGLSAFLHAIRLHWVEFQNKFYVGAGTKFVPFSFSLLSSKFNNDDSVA
UniProt Q9NYF8, sequence (Q9NYF8 whole entry, looked up): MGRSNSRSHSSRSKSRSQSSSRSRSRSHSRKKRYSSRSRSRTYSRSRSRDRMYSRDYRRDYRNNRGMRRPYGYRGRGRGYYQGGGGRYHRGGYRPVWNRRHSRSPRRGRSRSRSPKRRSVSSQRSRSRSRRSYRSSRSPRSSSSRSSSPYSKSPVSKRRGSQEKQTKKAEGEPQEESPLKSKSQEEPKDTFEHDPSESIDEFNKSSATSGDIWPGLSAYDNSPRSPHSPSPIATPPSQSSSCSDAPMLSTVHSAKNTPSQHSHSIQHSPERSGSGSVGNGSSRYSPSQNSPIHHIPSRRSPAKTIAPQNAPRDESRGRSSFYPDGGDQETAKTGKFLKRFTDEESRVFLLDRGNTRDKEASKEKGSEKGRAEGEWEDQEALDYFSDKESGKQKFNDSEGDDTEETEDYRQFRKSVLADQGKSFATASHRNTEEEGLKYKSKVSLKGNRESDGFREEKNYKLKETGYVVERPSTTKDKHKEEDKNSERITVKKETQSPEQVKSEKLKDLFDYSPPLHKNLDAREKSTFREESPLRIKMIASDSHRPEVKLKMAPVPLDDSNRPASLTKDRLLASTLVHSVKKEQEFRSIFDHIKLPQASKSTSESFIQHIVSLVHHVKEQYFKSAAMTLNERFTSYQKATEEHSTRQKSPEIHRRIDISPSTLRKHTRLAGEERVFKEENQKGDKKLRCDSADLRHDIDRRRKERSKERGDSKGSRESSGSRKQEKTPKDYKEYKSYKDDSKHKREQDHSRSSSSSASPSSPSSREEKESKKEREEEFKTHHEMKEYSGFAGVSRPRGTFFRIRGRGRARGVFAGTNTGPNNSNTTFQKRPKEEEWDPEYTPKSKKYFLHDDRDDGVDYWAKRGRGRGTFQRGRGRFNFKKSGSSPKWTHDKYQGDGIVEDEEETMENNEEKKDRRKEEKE
UniProt P42330, sequence (P42330 whole entry, looked up): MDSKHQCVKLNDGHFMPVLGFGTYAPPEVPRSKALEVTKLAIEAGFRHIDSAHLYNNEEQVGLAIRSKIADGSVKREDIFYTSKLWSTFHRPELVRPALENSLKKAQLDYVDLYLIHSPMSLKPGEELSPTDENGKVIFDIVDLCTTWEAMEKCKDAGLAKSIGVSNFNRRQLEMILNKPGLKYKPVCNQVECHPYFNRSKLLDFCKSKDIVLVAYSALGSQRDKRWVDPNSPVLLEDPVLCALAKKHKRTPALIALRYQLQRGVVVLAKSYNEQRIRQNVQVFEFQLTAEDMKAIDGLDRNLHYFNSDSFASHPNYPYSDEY
UniProt Q9UKV5, sequence (Q9UKV5 whole entry, looked up): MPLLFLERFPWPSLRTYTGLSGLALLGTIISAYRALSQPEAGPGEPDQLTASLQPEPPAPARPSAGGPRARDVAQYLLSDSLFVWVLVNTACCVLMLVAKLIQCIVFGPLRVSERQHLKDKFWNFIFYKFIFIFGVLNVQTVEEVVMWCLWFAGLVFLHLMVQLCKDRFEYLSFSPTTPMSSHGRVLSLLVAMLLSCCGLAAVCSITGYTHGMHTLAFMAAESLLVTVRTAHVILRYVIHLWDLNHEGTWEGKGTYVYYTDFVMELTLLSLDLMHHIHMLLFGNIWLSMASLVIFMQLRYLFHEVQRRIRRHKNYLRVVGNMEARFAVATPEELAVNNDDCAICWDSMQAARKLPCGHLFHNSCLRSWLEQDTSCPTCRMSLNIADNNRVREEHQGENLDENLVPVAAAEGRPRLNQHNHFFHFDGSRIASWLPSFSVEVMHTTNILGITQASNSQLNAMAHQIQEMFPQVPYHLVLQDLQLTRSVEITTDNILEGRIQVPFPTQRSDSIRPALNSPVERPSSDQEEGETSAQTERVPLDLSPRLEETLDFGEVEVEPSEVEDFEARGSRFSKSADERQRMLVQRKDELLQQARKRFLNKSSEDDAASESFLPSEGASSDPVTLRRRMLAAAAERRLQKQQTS
UniProt Q99798, sequence (Q99798 whole entry, looked up): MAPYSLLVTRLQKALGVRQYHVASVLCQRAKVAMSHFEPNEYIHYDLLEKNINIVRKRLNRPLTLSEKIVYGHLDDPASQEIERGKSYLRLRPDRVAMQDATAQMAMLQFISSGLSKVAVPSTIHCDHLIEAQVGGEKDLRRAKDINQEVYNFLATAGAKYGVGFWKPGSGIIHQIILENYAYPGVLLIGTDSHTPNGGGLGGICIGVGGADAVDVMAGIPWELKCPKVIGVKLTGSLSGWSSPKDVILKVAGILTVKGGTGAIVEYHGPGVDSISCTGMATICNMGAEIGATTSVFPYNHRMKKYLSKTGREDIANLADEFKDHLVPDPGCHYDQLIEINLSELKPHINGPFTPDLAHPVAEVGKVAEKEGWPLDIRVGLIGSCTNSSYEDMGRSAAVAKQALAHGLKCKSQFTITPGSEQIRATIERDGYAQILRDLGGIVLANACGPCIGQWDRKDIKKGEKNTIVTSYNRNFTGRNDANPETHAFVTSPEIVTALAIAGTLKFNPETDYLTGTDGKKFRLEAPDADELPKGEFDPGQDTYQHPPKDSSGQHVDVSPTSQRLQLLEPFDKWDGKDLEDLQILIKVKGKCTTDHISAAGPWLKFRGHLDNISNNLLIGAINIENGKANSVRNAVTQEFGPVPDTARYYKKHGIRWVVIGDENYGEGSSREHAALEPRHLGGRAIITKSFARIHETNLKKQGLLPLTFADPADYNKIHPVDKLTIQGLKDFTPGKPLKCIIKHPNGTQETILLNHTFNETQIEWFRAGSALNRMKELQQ
UniProt P52895, sequence (P52895 whole entry, looked up): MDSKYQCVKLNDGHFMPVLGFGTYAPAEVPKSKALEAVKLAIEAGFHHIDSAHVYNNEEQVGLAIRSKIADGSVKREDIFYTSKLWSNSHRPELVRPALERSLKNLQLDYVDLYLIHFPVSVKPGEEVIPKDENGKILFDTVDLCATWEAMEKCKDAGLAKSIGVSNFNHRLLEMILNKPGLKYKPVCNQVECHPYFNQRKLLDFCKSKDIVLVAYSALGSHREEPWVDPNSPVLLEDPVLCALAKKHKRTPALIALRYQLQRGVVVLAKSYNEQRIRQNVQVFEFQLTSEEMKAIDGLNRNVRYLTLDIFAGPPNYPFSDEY

| Target | log2 fold change (saracatinib) | log2 fold change (sotrastaurin) | log2 fold change (alvocidib) | log2 fold change (Tubastatin A) | log2 fold change [1] | log2 fold change (defactinib) | log2 fold change (rucaparib) | log2 fold change [2] | log2 fold change (encorafenib) | log2 fold change [3] | log2 fold change [4] | log2 fold change (filanesib) | log2 fold change (zotarolimus) | log2 fold change (idasanutlin) | log2 fold change (alisertib) | log2 fold change [5] | log2 fold change (gefitinib) | log2 fold change [6] | log2 fold change (lapatinib) | log2 fold change (pictilisib) |
| --- | --- | --- | --- | --- | --- | --- | --- | --- | --- | --- | --- | --- | --- | --- | --- | --- | --- | --- | --- | --- |
| ACO2 (UniProt Q99798) | 0.005 | -0.017 | -0.107 | -0.021 | 0.016 | -0.083 | -0.034 | 0.021 | 0.027 | -0.037 | -0.101 | -0.081 | 0.015 | -0.086 | -0.016 | 0.036 | 0.008 | 0.071 | -0.018 | 0.041 |
| ACADM isoform 2 (UniProt P11310) | 0.031 | 0.274 (active) | -0.006 | -0.03 | 0.019 | -0.016 | -0.024 | 0.083 | -0.016 | 0.004 | 0.039 | -0.036 | 0.014 | -0.039 | -0.055 | 0.039 | 0.017 | 0.046 | 0.001 | 0.029 |
| BCAP29 isoform 2 (UniProt Q9UHQ4) | 0.052 | 0.104 | 0.041 | -0.052 | 0.002 | 0.033 | -0.043 | -0.016 | -0.026 | 0.018 | -0.033 | -0.047 | -0.022 | 0.027 | -0.023 | -0.1 | 0.035 | 0.035 | -0.009 | -0.027 |
| AKR1C3 (UniProt P42330) | 0.05 | 0.093 | -0.054 | 0.044 | 0.188 | 0.222 | 0.061 | 0.424 | -0.081 | 0.007 | 0.87 (active) | -0.028 | 0.066 | -0.074 | -0.087 | -0.176 | 0.031 | -0.214 | -0.065 | 0.061 |
| ADD3 (UniProt Q9UEY8) | 0.032 | -0.087 | -0.068 | -0.02 | -0.005 | -0.018 | -0.013 | -0.039 | -0.003 | 0.045 | 0.018 | 0.059 | -0.074 | 0.02 | -0.063 | 0.057 | 0.021 | 0.063 | -0.006 | 0.075 |
| ARHGAP1 (UniProt Q07960) | -0.015 | -0.03 | -0.057 | 0.044 | -0.032 | -0.046 | 0.005 | -0.019 | 0.001 | -0.014 | -0.016 | 0.084 | 0.038 | 0.004 | -0.011 | 0.152 | 0.005 | -0.036 | -0.035 | 0.024 |
| AP2M1 (UniProt Q96CW1) | 0.032 | 0.008 | 0.017 | 0.002 | 0.005 | 0.016 | 0.026 | 0.001 | 0.008 | -0.014 | -0.008 | 0.048 | 0.017 | -0.018 | -0.06 | 0.01 | 0.032 | 0.01 | 0.014 | -0.021 |
| BCLAF1 (UniProt Q9NYF8) | -0.033 | 0.039 | -0.271 | 0.184 | -0.275 | -0.382 | 0.017 | -0.057 | 0.013 | -0.028 | -0.107 | 0.103 | 0.068 | 0.127 | 0.074 | -0.215 | 0.01 | 0.033 | 0.101 | -0.109 |
| AMFR (UniProt Q9UKV5) | -0.06 | -0.056 | -0.021 | -0.016 | 0.088 | -0.043 | 0.011 | -0.015 | 0.033 | 0.008 | -0.048 | -0.066 | -0.017 | 0.037 | -0.012 | -0.136 | 0.071 | 0.016 | 0.003 | -0.093 |
| BZW1 isoform 3 (UniProt Q7L1Q6) | -0.083 | -0.207 | -0.098 | 0.047 | -0.054 | -0.141 | 0.128 | 0.027 | 0.158 | -0.1 | 0.033 | -0.069 | 0.052 | -0.152 | -0.078 | -0.032 | -0.028 | -0.13 | -0.071 | -0.071 |
| ARFGEF1 (UniProt Q9Y6D6) | 0.037 | 0.039 | -0.055 | 0.013 | 0.094 | 0.007 | 0.011 | 0.059 | 0.048 | -0.038 | 0.043 | 0.014 | 0.111 | -0.092 | -0.075 | 0.246 (active) | 0.06 | 0.016 | 0.116 | 0.006 |
| ATL2 (UniProt Q8NHH9) | -0.032 | 0.05 | -0.05 | 0.047 | 0.005 | 0.008 | 0.019 | 0.035 | 0.005 | 0.008 | -0.006 | -0.03 | 0.026 | -0.052 | 0.008 | 0.148 | 0.016 | 0.034 | -0.039 | 0.003 |
| AKR1C2 (UniProt P52895) | -0.108 | -0.009 | 0.08 | 0.111 | 0.052 | 0.146 | 0.146 | 0.047 | 0.094 | -0.06 | 0.706 (active) | 0.259 | 0.097 | -0.015 | -0.012 | -0.013 | 0.044 | -0.012 | 0.068 | 0.165 |
| BRD8 (UniProt Q9H0E9) | 0.004 | -0.001 | 0.004 | -0.097 | -0.017 | -0.047 | -0.012 | -0.08 | -0.027 | -0.009 | -0.013 | 0.064 | -0.029 | 0.08 | -0.061 | -0.032 | 0.005 | 0.017 | -0.009 | 0.103 |
| ATP6V0A2 (UniProt Q9Y487) | -0.009 | -0.07 | 0.036 | 0.061 | -0.003 | 0.019 | -0.003 | -0.021 | 0.043 | -0.039 | -0.029 | -0.083 | 0.011 | 0.004 | -0.082 | -0.07 | -0.058 | -0.056 | 0.016 | -0.071 |
| ATP9B (UniProt O43861) | 0.13 | -0.185 | 0.008 | -0.055 | -0.02 | -0.025 | 0.081 | -0.027 | 0.058 | 0.06 | -0.019 | 0.192 | -0.054 | 0.022 | -0.039 | 0.023 | 0.101 | 0.178 | 0.019 | 0.012 |
